An excerpt weighted towards active compounds, which were near 9.9% of everything screened.
ALDH1A1 block = inhibitors of human aldehyde dehydrogenase 1A1; P00352; Purified ALDH1A1, NADH fluorescence, propionaldehyde substrate; Potency, µM (highest dose often 75.3 µM), for inactives: at the top dose activity, negative = inhibition, hits mostly inhibitors; 7.3% of 220,000 active;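 note: plate controls were no enzyme wells and a reference inhibitor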
Tau fluor counter = counter-screen for tau fibril formation inhibitors. tau K18 P301L Alexa594 fluorescence, heparin fibrillization. Potency, µM (series often up to 57.7 µM), for inactives: at the highest dose activity change, negative = decrease. 0.93% of 280,000 active. AID 1463; active = well fitted curve in the direction sought with a large enough effect; inconclusive = small, poorly fitted or top-dose-only effect, or another doubt; inactive = no such curve, though single readings can be large; an effect the other way counts as inactive or inconclusive; note: nearly all actives have a fitted effect of over 55% in size
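Human K18 P301L tau (15 uM unlabeled plus 0.24 uM Alexa 594-labeled, final) in 100 mM sodium acetate pH 7 was mixed with compound and 20 uM heparin and incubated 6 hr at 37 C.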
Tau ThT inhib = tau fibrillization inhibition (ThT binding). AID 1460. recombinant tau K18 P301L (four-repeat tau fragment), heparin-induced fibrillization, ThT fluorescence. P10636. Potency, µM (series often up to 57.4 µM), for inactives: top-dose activity, negative = inhibition, hits mostly inhibitors. 2.1% of 270,000 active; active = well fitted curve in the direction sought with a large enough effect; inconclusive = small, poorly fitted or top-dose-only effect, or another doubt; inactive = no such curve, though single readings can be large; an effect the other way counts as inactive or inconclusive; note: nearly all actives have a fitted effect of over 55% in size
Target sequence (P10636 561-689 P618L limits assumed): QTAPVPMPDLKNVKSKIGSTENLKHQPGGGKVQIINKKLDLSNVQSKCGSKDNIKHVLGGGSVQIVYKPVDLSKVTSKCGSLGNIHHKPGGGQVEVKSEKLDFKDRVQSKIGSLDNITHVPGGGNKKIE
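K18 P301L tau (15 uM + 0.24 uM Alexa 594-tagged), heparin 20 uM, NaOAc pH 7, 6 h 37 C; ThT 30 uM, 1 h RT, ex 450/em 510 nm.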
HPGD block = HPGD (human) dehydrogenase inhibition; P15428; purified HPGD, NADH fluorescence kinetic, PGE2 substrate; Potency, µM, for inactives: at the highest dose activity change, negative = inhibition, hits mostly inhibitors; 4.3% of 150,000 active
Target sequence (P15428 whole entry, looked up): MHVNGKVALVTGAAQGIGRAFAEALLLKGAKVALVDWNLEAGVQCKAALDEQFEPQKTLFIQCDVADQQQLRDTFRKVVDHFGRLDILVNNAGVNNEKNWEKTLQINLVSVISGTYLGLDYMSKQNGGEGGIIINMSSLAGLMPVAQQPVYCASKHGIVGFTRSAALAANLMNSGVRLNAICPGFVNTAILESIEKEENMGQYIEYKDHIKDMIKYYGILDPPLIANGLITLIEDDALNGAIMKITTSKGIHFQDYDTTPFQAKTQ
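20 nM HPGD preincubated 15 min at room temperature with compound in 50 mM Tris-HCl pH 8, 0.01% Tween 20. Started with 1 mM NAD+ and 30 uM prostaglandin E2; NADH fluorescence (360/450 nm) read 5 times over 30-s intervals, last minus first.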
Tau fibril FP = inhibitors of human tau fibril formation. P10636. K18 P301L tau heparin fibrillization, Alexa594 FP, 6 h. Potency, µM (highest dose often 57.7 µM), for inactives: at the highest dose activity, negative = inhibition, most hits filed as inhibitors. 0.39% of 280,000 active. AID 1468; active = well fitted curve in the direction sought with a large enough effect; inconclusive = small, poorly fitted or top-dose-only effect, or another doubt; inactive = no such curve, though single readings can be large; an effect the other way counts as inactive or inconclusive; note: nearly all actives have a fitted effect of over 55% in size
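Recombinant K18 P301L […], labeled with Alexa 594 at 0.24 uM over 15 uM unlabeled; heparin inducer 20 uM final; 37 C, 6 hr; FP endpoint.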
KDM4E inh = inhibitors of human JMJD2E histone demethylase; JMJD2E catalytic domain, FDH-coupled NADH fluorescence (FDH is formaldehyde dehydrogenase); Potency, µM (titrated, usually from 57.1 µM), for the others: top-dose activity change, negative = inhibition, hits mostly inhibitors; 1.6% of 230,000 active; AID 2147;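 note: 0% = wells with enzyme and -100% = buffer wells without enzyme; nearly all actives have a fitted effect of over 50% in size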
Target sequence (B2RXH2 1-337 limits assumed): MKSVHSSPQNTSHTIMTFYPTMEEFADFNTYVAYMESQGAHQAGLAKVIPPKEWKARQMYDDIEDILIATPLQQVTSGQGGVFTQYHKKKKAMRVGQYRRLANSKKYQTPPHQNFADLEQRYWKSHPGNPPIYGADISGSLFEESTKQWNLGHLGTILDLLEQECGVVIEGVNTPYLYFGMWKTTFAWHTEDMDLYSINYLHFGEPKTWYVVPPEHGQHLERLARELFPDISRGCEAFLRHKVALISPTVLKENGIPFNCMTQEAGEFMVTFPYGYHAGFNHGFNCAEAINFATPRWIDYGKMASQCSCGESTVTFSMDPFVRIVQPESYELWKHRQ
* = called active by the depositor; ? = inconclusive; · = no result given; [ ] = remark or other dose. Unless noted, calls come from the whole dose curve; as a rule, active = well fitted inhibition curve with a large enough effect (not every such curve was filed as active); inconclusive = small, poorly fitted or top-dose-only effect, or another doubt; inactive = no such curve, though single readings can be large or run the other way. Unless noted, % is set by controls: 0 for no effect and ±100 for the full control effect; potency is the fitted concentration of half-maximal effect.

SMILES | ALDH1A1 block | Tau fluor counter | Tau ThT inhib | HPGD block | Tau fibril FP | KDM4E inh
CN(C)c1ccc(NC(=O)CSc2nnc(-c3cccs3)n2Cc2ccco2)cc1 | 18µM* | -29% | ? | -11% | 5% | -6%
CCS(=O)(=O)N1Cc2ccccc2CC1C(=O)Nc1nc2c(C)cccc2s1 (stereo unspecified) | -7% | -18% | -6% | -16% | -10% | 25µM*
O=C(OCc1cccc(F)c1)c1ccc2c(=O)n3c(nc2c1)CCC3 | · | -21% | -16% | · | 0% | 1%
Cc1ccc(S(=O)(=O)N(C)C)cc1NC(=S)NC12CC3CC(CC(C3)C1)C2 | ? | ? | 1% | · | ? | -5%
COc1ccc(C(=O)NC(=S)NNC(=O)c2cnccn2)cc1 | 18µM* | -3% | 3% | ? | -8% | 2%
O=C(COc1cc(=O)n2c(n1)SCCC2)c1ccccc1 | 14µM* | -4% | -12% | 16µM* | -1% | 6%
CCOc1ccccc1CNC(=O)c1ccc(NC(=O)N2CCSc3ncccc32)cc1 | · | -16% | -3% | · | -5% | ·
O=CC1=C(N2CCOCC2)/C(=C/c2ccc(Cl)cc2)CC1 | 11µM* | -9% | ? | · | -2% | ?
Cc1ccc(NC(=O)c2ccc(CNc3c(N4CCOCC4)c(=O)c3=O)cc2)cc1 | ? | -11% | -16% | -24% | 2% | -3%
CN1CCN(C(=O)c2cnn(-c3cccc(Cl)c3)c2C2CCN(C(=O)OC(C)(C)C)CC2)CC1 | · | -10% | -11% | · | -5% | ·
c1ccc2c(-n3ccnc3)nc(-c3ccoc3)nc2c1 | -9% | -21% | ? | -18% | ? | ?
CC1CCN(c2nc3c(c(=O)[nH]c(=O)n3C)n2CC(C)CSc2nnnn2-c2ccccc2)CC1 (stereo unspecified) | 20µM* | 1% | -7% | -5% | 2% | 2%
CCN(Cc1ccccc1)Cc1c(O)ccc2oc(C)c(C(=O)Nc3ccccc3C)c12 | · | -17% | -10% | · | 11% | ·
O=C(NC(=S)Nc1ccccc1N1CCCCC1)c1ccccc1 | 19µM* | -30% | -11% | · | -19% | -5%
Cc1cc(C)nc(SCC(=O)N2CCCCC2)n1 | ? | 1% | 3% | 7.9µM* | -4% | -1%
CCc1c(C)sc(NC(=O)c2cc(C)no2)c1C#N | 13µM* | -12% | ? | 32µM* | 9% | -4%
Cn1c(=O)c2[nH]c(-c3ccccc3)c(O)c2n(C)c1=O | 11µM* | -17% | ? | ? | ? | -16%
COc1ccccc1NS(=O)(=O)c1cc(NC(=O)C2CC2)ccc1N1CCOCC1 | ? | ? | -15% | · | -14% | ?
O=C(CSc1nnc(-c2ccncc2)o1)c1cccc([N+](=O)[O-])c1 | 14µM* | -23% | ? | · | -2% | 1%
O=C(COc1ccccc1)Nc1cccc(-c2nc3cc4ccccc4cc3[nH]2)c1 | ? | 16µM*[quencher] | ? | ? | ? | ?
O=C(NC(N1CCCCCC1)C(Cl)(Cl)Cl)c1ccccc1Cl (stereo unspecified) | 11µM* | 7% | -2% | -17% | 5% | -2%
CC(=O)Nc1ccccc1-c1nc2ccc(C(=O)N3CCN(c4ccccc4)CC3)cc2[nH]c1=O | 28µM* | -3% | 8% | ? | -10% | 3%
O=S(=O)(Nc1ncccn1)c1ccc(NC(=S)Nc2ccc(Cl)cc2)cc1 | 10µM* | -28% | 15% | · | -16% | 0%
O=C(OCc1cc(=O)n2c(n1)sc1ccccc12)c1ccc(O)cc1 | -2% | -26% | ? | 14µM* | -18% | -15%
COc1cc2c(cc1OC)C(c1ccccc1)CN(C)CC2 (stereo unspecified) | -7% | -8% | -10% | -6% | -14% | 2%
SMILES | ALDH1A1 block | Tau fluor counter | Tau ThT inhib | HPGD block | Tau fibril FP | KDM4E inh
C=CCOC(=O)C1=C[C@@H](C2CCCCC2)C[C@@H](OCc2ccc(CO)cc2)O1 | 1µM* | -11% | ? | · | 3% | -7%
CCC1OCCC=CC1C (stereo unspecified) | 5%[13.5 µM] | -6%[11.6 µM] | -6%[11.5 µM] | · | -7%[11.6 µM] | ·
Cc1ccc(/C=C/C(=O)NCCc2c[nH]c3ccccc23)o1 | 14µM* | -18% | ? | · | -3% | -6%
O=C(CCCN1C(=O)/C(=C/c2cccs2)SC1=S)Nc1ccccn1 | -18% | -6% | 3% | · | 3% | -12%
O=C(CN1CCSc2ccccc21)N1CCN(c2cccc(Cl)c2)CC1 | · | -27% | ? | · | 12% | ·
CCOc1ccccc1NC(=O)C(=O)NCCc1sc2nc(-c3ccc(OC)cc3)nn2c1C | · | -11% | -5% | · | 2% | ·
COc1ccc(NC(=O)CSc2nc3c(c(=O)n2-c2ccc(F)cc2)SCC3)cc1 | ? | -3% | -11% | -5% | -1% | 1%
Cc1cc(C)c2c(=O)cc(C(=O)Nc3sc4c(c3C(=O)NCC3CCCO3)CCCC4)oc2c1 (stereo unspecified) | · | -26% | ? | · | -7% | ·
CCOC(=O)C1CCCN(c2c(C(=O)c3ccc(C)cc3)cnc3ccc(OCC)cc23)C1 (stereo unspecified) | · | -17% | -17% | · | -12% | ·
COc1cc(NS(=O)(=O)c2ccc(Nc3nc(-c4ccccc4)cs3)cc2)nc(OC)n1 | -4% | 13µM*[quencher] | ? | -13% | ? | ?
NC(=S)NNC(=O)c1cccc(Br)c1 | -3% | 2% | -8% | · | -3% | 1%
COc1ccccc1OCCn1c(-c2ccc(Br)cc2)nc2ccccc2c1=O | · | -7% | 12% | · | -11% | ·
CC(C)Cn1c(-c2ccc(Br)o2)n[nH]c1=S | 10µM* | -7% | -18% | -19% | 0% | ?
Cc1sc(NC(=S)NC(=O)C(C)(C)C)c(C(N)=O)c1C | 7.9µM* | -6% | -18% | ? | 3% | 3%
O=C(c1ccc2c(c1)OCO2)N1CCCC1 | ? | -4% | -4% | ? | 2% | -6%
CCOc1ccc(Cl)cc1/C=N/O | 7% | 0% | 1% | 11µM* | 1% | -3%
COCCn1cnnc1SCC(=O)Nc1ccc(Br)cc1F | 13µM* | -6% | -7% | · | -2% | 11%
COc1ccc(C(=O)Nc2ccccn2)cc1 | 9% | 4% | 1% | -1% | -9% | 3%
O=C(CSc1nnc(SCC(=O)c2ccco2)s1)c1ccco1 | ? | -8% | -8% | 32µM* | 1% | -2%
CCO[C@H]1OC(C(=O)Nc2ccccc2)=C[C@@H](C)[C@@H]1CCCO | -3% | 0% | -2% | · | 2% | 9%
Cn1c(=O)c([N+](=O)[O-])c(Cl)c2ccccc21 | 18µM* | -12% | ? | · | 7% | -1%

Compound activity: PubChem BioAssay, National Center for Advancing Translational Sciences (NCATS)
